Assay results published in PubChem BioAssay AID1159580 (chemical genetic matrix, 2015).
Where “and” joins values, the source holds several entries; their conditions need not be identical. Equal values may be shown once. Among all 5,500 compounds or so, about 2,000 (36%) were called active. Not shown: some 18% with an inconclusive outcome. No stated cut-off is given here; in the data, active means normalized growth mostly below about 0.91 (no sharp cut-off); inconclusive means no clear call, values can overlap the other calls; inactive means mostly above about 0.92. The list shows a part of the results.

Assay: chemical genetic growth profiling, strain panel (AID 1159580);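 further: tested at 20 µM; growth read once vehicle control cultures reached saturation at 30 °C; 1 = growth at the plate median or of vehicle wells; lower values mean less growth of the strain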
Details: S. cerevisiae deletion strains, growth OD

Measured: normalized growth

CC(=O)CC1CCCCN1 (configuration not stated)
inactive: locus YAL013W, strain DEP1, active compounds read low 1.01 | locus YAL021C, strain ccr4, active compounds read low 1.02 | locus YAL026C, strain drs2, active compounds read low 1.01 | locus YAL030W, strain snc1, active compounds read low 1.02 | locus YBL061C, strain skt5, active compounds read low 1.02 | locus YBR009C, strain hhf1, active compounds read low 1.02 | locus YBR021W, strain FUR4, active compounds read low 0.985 | locus YBR023C, strain chs3, active compounds read low 1.03 | locus YBR171W, strain sec66, active compounds read low 1.02 | locus YBR229C, strain ROT2, active compounds read low 1.02 | locus YBR231C, strain swc5, active compounds read low 1.01 | locus YBR279W, strain paf1, active compounds read low 1.03 | locus YCL011C, strain gbp2, active compounds read low 1.02 | locus YCL016C, strain dcc1, active compounds read low 1.03 | locus YCL029C, strain bik1, active compounds read low 0.99 | locus YCL061C, strain MRC1, active compounds read low 1.01 | locus YCL069W, strain vba3, active compounds read low 1 | locus YCR088W, strain abp1, active compounds read low 1.02 | locus YDL005C, strain med2, active compounds read low 1.02 | locus YDL035C, strain GPR1, active compounds read low 1.02 | locus YDL040C, strain nat1, active compounds read low 1.02 | locus YDL074C, strain BRE1, active compounds read low 1.03 | locus YDL101C, strain DUN1, active compounds read low 1.02 | locus YDL134C, strain PPH21, active compounds read low 1.01 | locus YDL185W, strain tfp1, active compounds read low 1 | locus YDL192W, strain arf1, active compounds read low 0.992 | locus YDR001C, strain nth1, active compounds read low 1.01 | locus YDR069C, strain doa4, active compounds read low 1.01 | locus YDR101C, strain arx1, active compounds read low 0.982 | locus YDR137W, strain rgp1, active compounds read low 1.04 | locus YDR150W, strain NUM1, active compounds read low 1.02 | locus YDR159W, strain sac3, active compounds read low 1.01 | locus YDR162C, strain NBP2, active compounds read low 1.03 | locus YDR195W, strain ref2 0.982 | locus YDR297W, strain sur2, active compounds read low 1.01 | locus YDR318W, strain mcm21, active compounds read low 0.993 | locus YDR334W, strain swr1, active compounds read low 1 | locus YDR335W, strain msn5, active compounds read low 1.01 | locus YDR388W, active compounds read low 0.992 | locus YDR392W, strain spt3, active compounds read low 0.981 | locus YDR502C, strain sam2, active compounds read low 1 | locus YEL003W, strain gim4, active compounds read low 1.01 | locus YEL037C, strain rad23, active compounds read low 1.02 | locus YEL061C, strain CIN8 (second series), active compounds read low 1.02 | locus YEL061C, strain CIN8, active compounds read low 1.02 | locus YER015W, strain faa2, active compounds read low 1.02 | locus YER016W, strain bim1, active compounds read low 1.02 | locus YER110C, active compounds read low 0.988 | locus YER111C, strain swi4, active compounds read low 1.02 | locus YER155C, strain BEM2 (second series), active compounds read low 1.01 | locus YER155C, strain BEM2, active compounds read low 1.01 | locus YER167W, strain BCK2, active compounds read low 1.01 | locus YFR010W, strain ubp6, active compounds read low 1.01 | locus YGL078C, strain dbp3, active compounds read low 0.991 | locus YGL086W, strain mad1, active compounds read low 0.991 | locus YGL167C, strain pmr1, active compounds read low 1.02 | locus YGL173C, strain kem1, active compounds read low 1.01 | locus YGL227W, strain vid30, active compounds read low 1.02 | locus YGL240W, strain doc1, active compounds read low 1.01 | locus YGL248W, strain PDE1, active compounds read low 1.02 | locus YGL253W, strain hxk2, active compounds read low 1.02 | locus YGR078C, strain PAC10, active compounds read low 1.02 | locus YGR135W, strain pre9, active compounds read low 1 | locus YGR229C, strain SMI1, active compounds read low 1.03 | locus YGR252W, strain gcn5, active compounds read low 0.915 | locus YHR013C, strain ard1, active compounds read low 1.02 | locus YHR027C, strain rpn1, active compounds read low 1.01 | locus YHR030C, strain SLT2, active compounds read low 1.01 and 0.991 | locus YHR079C, strain IRE1 (second series), active compounds read low 0.994 | locus YHR079C, strain IRE1, active compounds read low 1 | locus YHR094C, strain hxt1, active compounds read low 0.991 | locus YHR129C, strain ARP1, active compounds read low 0.974 | locus YHR142W, strain chs7, active compounds read low 1.02 | locus YHR200W, strain rpn10, active compounds read low 0.982 | locus YIL066C, strain RNR3, active compounds read low 1.02 | locus YIL073C, strain SPO22, active compounds read low 1.01 | locus YIL125W, strain kgd1, active compounds read low 0.99 | locus YIR030C, strain dcg1, active compounds read low 0.993 | locus YJL092W, strain hpr5, active compounds read low 1.01 | locus YJL095W, strain BCK1 (second series), active compounds read low 1.02 | locus YJL095W, strain BCK1, active compounds read low 1.01 and 0.998 | locus YJL115W, strain asf1, active compounds read low 1.02 | locus YJL129C, strain trk1, active compounds read low 1.04 | locus YJL134W, strain LCB3, active compounds read low 1.01 | locus YJL154C, strain vps35, active compounds read low 1.02 | locus YJL164C, strain tpk1, active compounds read low 1.03 | locus YJL166W, strain qcr8, active compounds read low 1.03 | locus YJL168C, strain set2, active compounds read low 0.991 | locus YJL187C, strain SWE1 (second series), active compounds read low 1.02 | locus YJL187C, strain SWE1, active compounds read low 1.01 | locus YJR043C, strain POL32, active compounds read low 0.992 | locus YJR066W, strain TOR1, active compounds read low 0.975
